From PubChem BioAssay
D2 PAM-1 = positive allosteric modulators of human D2 dopamine receptor; DiscoveRx D2 beta-arrestin cells, luminescence, 90 min; 100% = 57 uM dopamine signal; hit rate 0.23% among 360,000; potentiation, % (concentration not given with the values); P14416; in the data active means potentiation above about 50%
Target sequence (P14416 whole entry, looked up): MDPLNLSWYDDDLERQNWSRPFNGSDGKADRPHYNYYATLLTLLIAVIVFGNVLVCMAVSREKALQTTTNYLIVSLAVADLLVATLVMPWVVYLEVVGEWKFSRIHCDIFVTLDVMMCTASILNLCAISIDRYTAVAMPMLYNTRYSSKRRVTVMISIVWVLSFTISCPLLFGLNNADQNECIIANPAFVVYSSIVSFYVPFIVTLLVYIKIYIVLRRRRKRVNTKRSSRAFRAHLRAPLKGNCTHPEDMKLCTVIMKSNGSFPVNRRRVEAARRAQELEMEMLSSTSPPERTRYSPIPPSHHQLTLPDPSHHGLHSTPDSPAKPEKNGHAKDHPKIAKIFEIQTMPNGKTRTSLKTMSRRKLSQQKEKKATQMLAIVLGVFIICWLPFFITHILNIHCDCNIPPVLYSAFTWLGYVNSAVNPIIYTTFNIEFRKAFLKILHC
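PathHunter D2 cells, attached overnight at 37 deg C, received compound in DMSO plus dopamine at EC20 (50 nM final) for 90 min at 37 deg C. Beta-arrestin recruitment was read as luminescence after 1 h with detection reagent at ambient temperature.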
D2 PAM-2 = positive allosteric modulators of human D2 dopamine receptor; P14416; HEK293 T-REx D2, calcium flux, EC20 dopamine potentiation; potentiation, % at 10 µM; hit rate 0.34% among 340,000;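 active means potentiation over 3 SD above the plate norm, cut at about 30% in these data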; further: 0% is about no effect
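Primary screen. Calcium kinetics in induced HEK293 T-REx D2 cells: compound pre-addition 180 s, EC20 dopamine, 180 s more.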
D2 antag = D2 dopamine receptor (human) antagonism. P14416. HEK293 TREx D2 cells, calcium flux, dopamine EC80. AID 485344. inhibition, % at 10 µM. hit rate 2% among 340,000; in the data active means inhibition above about 30%; inactive means below that, where a call was filed; further: 0% is about no effect
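Antagonism is scored as inhibition of an EC80 dopamine-evoked calcium signal in a force-coupled, tetracycline-inducible HEK293 T-REx D2 line, with compound present 180 s before agonist.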
D2 ag-1 = human D2 receptor agonism in beta-arrestin assay; activation, % (test concentration not listed); AID 624465; hit rate 0.084% among 360,000; DiscoveRx PathHunter D2 beta-arrestin, luminescence, 90 min; 100% = 57 uM dopamine signal; in the data active means activation above about 40%
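DiscoveRx PathHunter D2 beta-arrestin cells (2,100/well) attached overnight, then compound-stimulated 90 min at 37 C in HBSS/10 mM HEPES/0.1% Tween-20 buffer; beta-galactosidase complementation read by luminescence after 1 h at ambient temperature. Dopamine 57 uM final (EC100) as control.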
D2 ag-2 = D2 dopamine receptor (human) agonism | HEK293 T-REx D2 cells, calcium flux agonist mode | activation, % at 2 µM | hit rate 0.53% among 340,000 | AID 485358;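 active means activation over 3 SD above normal in the single-dose calcium agonist read, cut at about 30% in these data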; further: 0% is about no effect
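Tetracycline-induced HEK293 T-REx cells with force-coupled D2 receptor, plated overnight at 30 C, loaded with no-wash calcium dye. After a 10 s baseline, compound was pin-added and calcium flux read kinetically for 180 s; calcium rises flagged agonists.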
Starred values were filed as active, the others as inactive; x = not tested or not shown. Rows were chosen to be rich in hits. Some 2.4% of all compounds tested hit in one or more screens of this group.

SMILES	D2 PAM-1	D2 PAM-2	D2 antag	D2 ag-1	D2 ag-2
CNC(=O)C1CCC(Cn2c(=O)c3sccc3n(CC(=O)Nc3ccc(C)c(F)c3)c2=O)CC1 (stereo unspecified)	x	6.1	x	x	1.3
CC(=O)c1ccc2noc(-c3ccc(F)cc3)c2c1	59.2*	2.5	34.4*	6.0	1.0
O=C(Cn1cccc1C(=O)c1ccccc1)NCCN1CCOCC1	-4.2	-15.1	54.9*	-2.0	0.8
CC(C)C1Oc2ccccc2N(CC(=O)N2CCOCC2)C1=O (stereo unspecified)	2.8	-0.7	37.9*	-2.2	0.1
C[N+](C)(C)CC/C=C1/c2ccccc2CSc2ccccc21	-10.5	-0.2	-5.3	-2.7	-0.9
CCC(C)n1c(=N)c(C(=O)NCc2ccccc2)cc2c(=O)n3cc(C)ccc3nc21 (stereo unspecified)	x	-0.5	x	x	-1.4
COc1ccc2c(c1)C(=O)N(c1ccccc1)C(=O)C2	19.8	30.5*	13.4	-2.9	0.5
Cc1cccc(CN2CCN(c3ccccn3)CC2)c1	91.5*	x	x	46.1*	x
COc1ccc(C(=O)Nc2nc(C)c(C(C)=O)s2)cc1S(=O)(=O)N1CCOCC1	-2.0	-11.1	30.1*	-1.8	0.6
Clc1ccc(OCCOCCN2CCc3ccccc3C2)c(Cl)c1	-14.0	-28.3	64.4*	0.4	0.3
Cc1cc(NC(=O)C2CCN(S(=O)(=O)Cc3ccccc3)CC2)ccc1-n1cnnn1	6.2	0.9	30.4*	-1.6	1.0
CCOc1ccc(CCn2c(-c3ccco3)nc3ccccc3c2=O)cc1OCC	0.8	-22.5	35.8*	-2.2	0.4
CCOc1ccc(C(C)=O)cc1COC(=O)c1ccccc1C(=O)N(C)Cc1ccccc1	10.1	2.8	-1.1	-2.9	-1.0
COC(=O)CCC(=O)OC1(C)C(=O)C=C2C=C(C3CC3)N(Cc3ccc(OC)cc3)C=C2C1=O (stereo unspecified)	9.0	16.0	10.3	6.9	-0.1
CCOC(=O)CNC(=O)c1cc(OC)cc(OC)c1	-1.2	x	38.6*	3.7	-0.5
CCCN1CC=C2C(C#N)=C(N)C(C#N)(C#N)C(c3cccc(OC)c3OC)C2C1 (stereo unspecified)	-25.4	-15.0	4.7	-3.0	56.7*
Cc1ccc(CN2CCCNC2=O)cc1	-3.6	x	x	-0.1	x
Brc1ccc(NC2=Nc3ccccc3CC2)cc1	-8.2	-14.1	7.7	0.2	1.1
CC(=O)N1c2ccccc2C(=O)C1N1CCN(c2ccccc2F)CC1 (stereo unspecified)	x	3.0	x	x	x
COCCCNC(=O)c1cc2c(=O)oc3ccc(C)cc3c2s1	x	13.8	x	x	-0.3
C=CCC(=O)N(CC)CC1CCCN(CCc2cccc(F)c2)C1 (stereo unspecified)	-1.3	-16.9	49.5*	-2.1	0.0
CCOC(=O)c1c(NC(=O)CSc2cn(CCNC(=O)c3c(F)cccc3F)c3ccccc23)sc2c1CCCC2	x	7.6	x	x	x
Cc1ccc(CCNS(=O)(=O)c2ccc3c(c2)CCN3C(=O)CCC(=O)O)cc1	x	6.7	x	x	-1.8
CC(C)N(C(=O)Cn1cc(SCC(=O)Nc2ccccc2C(F)(F)F)c2ccccc21)C(C)C	x	3.4	x	x	-0.1
CC(=O)N1CCN(C(=O)c2ccc(Cl)c(S(=O)(=O)N3CCCCCC3)c2)CC1	-6.1	7.0	31.9*	1.4	0.6
SMILES	D2 PAM-1	D2 PAM-2	D2 antag	D2 ag-1	D2 ag-2
Cc1ccc(CNC(=O)C2CCC(CNS(=O)(=O)c3ccc(C)cc3)CC2)cc1 (stereo unspecified)	x	5.1	x	x	1.3
COc1ccc(N2CCN(CC(O)COc3ccc(F)cc3)CC2)cc1 (stereo unspecified)	-13.1	0.3	-12.7	-0.5	-0.3
CC(=O)Oc1ccc(N2C(=O)C3C4C=CC(CC4)C3C2=O)cc1[N+](=O)[O-] (stereo unspecified)	-7.1	15.5	62.2*	-4.4	-1.3
COc1cc(CNCCCN2CCOCC2)cc(Br)c1OCC(=O)N1CCCCC1	-5.5	7.5	32.3*	-2.7	0.0
O=C(NC1=NCCS1)c1cc(-c2cccnc2)nc2ccccc12	0.4	-1.9	33.2*	-1.7	1.0
COc1ccccc1CNC(=O)CSc1ncc(S(=O)(=O)c2ccc(C)c(Cl)c2)c(=O)[nH]1	x	-2.4	x	x	0.6
COc1cccc(CC2(CO)CCCN(Cc3ccc4c(c3)OCCO4)C2)c1 (stereo unspecified)	-5.7	-27.9	56.2*	-4.6	0.4
